Out of some 5,500 compounds screened, about 2,000 (36%) were called active. Roughly 18% stayed inconclusive and do not appear here. Rule as the data show it: active = normalized growth mostly below about 0.91 (no sharp cut-off); inconclusive = no clear call, values can overlap the other calls; inactive = mostly above about 0.92. The list shows a part of the results.
Assay: chemical genetic growth profiling, strain panel (AID 1159580);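 also: tested at 20 µM; growth read once vehicle control cultures reached saturation at 30 °C; 1 = growth at the plate median or of vehicle wells; lower values mean less growth of the strain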
Settings: S. cerevisiae deletion strains, growth OD

Measured: normalized growth

C[C@]12CCC3c4ccc(OS(=O)(=O)O)cc4CCC3C1CCC2=O (some centres undefined)
inactive: locus YAL021C, strain ccr4, active compounds read low 0.957 | locus YAL026C, strain drs2, active compounds read low 1.01 | locus YAL030W, strain snc1, active compounds read low 0.986 | locus YBL061C, strain skt5, active compounds read low 0.967 | locus YBR009C, strain hhf1, active compounds read low 1.02 | locus YBR023C, strain chs3, active compounds read low 0.987 | locus YBR171W, strain sec66, active compounds read low 1 | locus YBR231C, strain swc5, active compounds read low 1.01 | locus YBR279W, strain paf1, active compounds read low 0.999 | locus YCL011C, strain gbp2, active compounds read low 0.998 | locus YCL016C, strain dcc1, active compounds read low 0.986 | locus YCL061C, strain MRC1, active compounds read low 1.01 | locus YCL069W, strain vba3, active compounds read low 0.995 | locus YCR088W, strain abp1, active compounds read low 0.998 | locus YDL005C, strain med2, active compounds read low 0.978 | locus YDL040C, strain nat1, active compounds read low 1 | locus YDR001C, strain nth1, active compounds read low 0.995 | locus YDR069C, strain doa4, active compounds read low 0.989 | locus YDR137W, strain rgp1, active compounds read low 0.976 | locus YDR159W, strain sac3, active compounds read low 1 | locus YDR195W, strain ref2 0.999 | locus YDR297W, strain sur2, active compounds read low 1 | locus YDR334W, strain swr1, active compounds read low 0.993 | locus YDR335W, strain msn5, active compounds read low 1 | locus YDR392W, strain spt3, active compounds read low 0.923 | locus YEL003W, strain gim4, active compounds read low 0.998 | locus YEL037C, strain rad23, active compounds read low 1.01 | locus YEL061C, strain CIN8 (second series), active compounds read low 1.03 | locus YER015W, strain faa2, active compounds read low 0.993 | locus YER016W, strain bim1, active compounds read low 0.962 | locus YER111C, strain swi4, active compounds read low 0.959 | locus YER155C, strain BEM2 (second series), active compounds read low 1 | locus YFR010W, strain ubp6, active compounds read low 1.02 | locus YGL167C, strain pmr1, active compounds read low 1 | locus YGL173C, strain kem1, active compounds read low 0.97 | locus YGL227W, strain vid30, active compounds read low 0.981 | locus YGL240W, strain doc1, active compounds read low 0.983 | locus YGL253W, strain hxk2, active compounds read low 0.996 | locus YHR013C, strain ard1, active compounds read low 0.939 | locus YHR027C, strain rpn1, active compounds read low 1.01 | locus YHR030C, strain SLT2, active compounds read low 0.961 | locus YHR079C, strain IRE1, active compounds read low 0.961 | locus YHR142W, strain chs7, active compounds read low 0.983 | locus YJL092W, strain hpr5, active compounds read low 1 | locus YJL095W, strain BCK1 (second series), active compounds read low 0.977 | locus YJL095W, strain BCK1, active compounds read low 0.992 | locus YJL115W, strain asf1, active compounds read low 0.995 | locus YJL129C, strain trk1, active compounds read low 0.958 | locus YJL154C, strain vps35, active compounds read low 0.974 | locus YJL164C, strain tpk1, active compounds read low 0.996 | locus YJL166W, strain qcr8, active compounds read low 1.01 | locus YJR066W, strain TOR1, active compounds read low 0.942 | locus YKL160W, strain elf1, active compounds read low 0.928 | locus YKR026C, strain gcn3, active compounds read low 1 | locus YKR091W, strain srl3, active compounds read low 0.991 | locus YLL001W, strain dnm1, active compounds read low 1.02 | locus YLL026W, active compounds read low 1.02 | locus YLL041C, strain sdh2, active compounds read low 0.991 | locus YLR027C, strain aat2, active compounds read low 1.01 | locus YLR113W, strain HOG1, active compounds read low 1.02 | locus YLR221C, strain rsa3, active compounds read low 1.04 | locus YLR258W, strain gsy2, active compounds read low 1 | locus YLR262C, strain YPT6 (second series), active compounds read low 0.984 | locus YLR320W, strain mms22, active compounds read low 1.01 | locus YLR342W, strain FKS1, active compounds read low 0.971 | locus YLR357W, strain rsc2, active compounds read low 0.983 | locus YLR370C, strain arc18, active compounds read low 1.01 | locus YLR384C, strain iki3, active compounds read low 0.981 | locus YML120C, strain ndi1, active compounds read low 1 | locus YMR058W, strain fet3, active compounds read low 1.01 | locus YMR125W, strain sto1, active compounds read low 0.97 | locus YMR129W, active compounds read low 1.01 | locus YMR205C, strain PFK2, active compounds read low 1 | locus YMR231W, strain pep5, active compounds read low 0.995 | locus YNL071W, strain lat1, active compounds read low 1.02 | locus YNL183C, strain NPR1, active compounds read low 0.975 | locus YNL209W, strain ssb2, active compounds read low 0.985 | locus YNL248C, strain rpa49, active compounds read low 0.89 | locus YNL322C, strain KRE1 (second series), active compounds read low 0.948 | locus YNR049C, strain mso1, active compounds read low 0.99 | locus YOR001W, strain rrp6, active compounds read low 1.03 | locus YOR070C, strain gyp1, active compounds read low 0.987 | locus YOR080W, strain dia2, active compounds read low 0.991 | locus YOR083W, strain WHI5, active compounds read low 0.912 | locus YOR106W, strain vam3, active compounds read low 0.971 | locus YOR231W, strain MKK1, active compounds read low 1 | locus YOR265W, strain rbl2, active compounds read low 1.01 | locus YOR270C, strain vph1, active compounds read low 0.917 | locus YOR290C, strain snf2, active compounds read low 0.977 | locus YPL051W, strain arl3, active compounds read low 0.987 | locus YPL078C, strain atp4, active compounds read low 0.965 | locus YPL106C, strain sse1, active compounds read low 0.968 | locus YPL240C, strain hsp82, active compounds read low 0.999 | locus YPL256C, strain CLN2, active compounds read low 0.982
